Results as given in the supplement of paper PMC12350171.
Structures can show the parent of a compound that is named as a salt. A number with no mark means an inactive call.

Legend:
Details in all cases: 20 µM
[1] = tested on: Salmonella enterica typhimurium; assay: growth AUC normalised to DMSO control (fraction of control); higher = less growth inhibition, active = hit call of the paper
Summary of the method: (§1)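 After two anaerobic passages, pathogens were added at a starting OD578 of 0.01 to pre-reduced mGAM plates holding compound at 20 μM with 1% DMSO; hemin and NAD were supplemented for Haemophilus parainfluenzae. Sealed with breathable membranes, plates were read at OD578 hourly for 24 h, in three biological replicates. The trapezoidal rule, applied up to the exponential-to-stationary transition, gave the growth-curve AUC, which was normalised to DMSO controls on the same plate.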

Shigella flexneri = assay: as above
Summary of the method: as §1

Vibrio cholerae = assay: as above
Summary of the method: as §1

[2] = tested on: Yersinia pseudotuberculosis; assay: as above
Summary of the method: as §1

P. vulgatus RND KO = assay: growth AUC normalised to DMSO control (median) (fraction of control); higher = less growth inhibition, active = hit call of the paper
Summary of the method: (§2)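 For normalised area under the curve, growth curves were truncated at entry into stationary phase, integrated by the trapezoidal rule and divided against vehicle wells on the same plate. The curves came from strains passaged twice overnight without oxygen and then grown in mGAM in 96-well plates at a starting OD578 of 0.01. Each well held an approved-drug library compound at 20 μM with 1% DMSO, and OD578 was read hourly for 24 h in an anaerobic incubator. Values are medians of three biological replicates.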

P. vulgatus WT = assay: as above
Summary of the method: as §2

[3] = tested on: S. enterica typhimurium WT; assay: as above
Summary of the method: as §2

[4] = tested on: S. enterica typhimurium tolC KO; assay: as above
Summary of the method: as §2
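Wherever growth AUC normalised to DMSO control (median) is given: active when median AUC fell below 0.1.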

SMILES	growth AUC normalised to DMSO control [1]	growth AUC normalised to DMSO control (Shigella flexneri)	growth AUC normalised to DMSO control (Vibrio cholerae)	growth AUC normalised to DMSO control [2]	growth AUC normalised to DMSO control (P. vulgatus RND KO)	growth AUC normalised to DMSO control (P. vulgatus WT)	growth AUC normalised to DMSO control [3]	growth AUC normalised to DMSO control [4]
CNS(=O)(=O)Cc1ccc2[nH]cc(CCN(C)C)c2c1 [Sumatriptan succinate]	0.996	0.967	0.988	1	1.03	1.01	1.01	1
C#C[C@]1(O)CC[C@H]2[C@@H]3CCC4=CC(=O)CC[C@@H]4[C@H]3CC[C@@]21C [Norethindrone]	1.01	0.977	0.996	0.988	0.997	1.03	1.01	0.993
CN1CCc2c(c3ccccc3n2Cc2ccccc2)C1 [Mebhydroline 1,5-naphtalenedisulfonate]	0.985	0.96	0.922	0.702	0.948	0.971	0.979	0.977
CCCCN1CCCCC1C(=O)Nc1c(C)cccc1C (stereo not drawn) [Bupivacaine hydrochloride]	1.04	0.973	0.998	0.973	1.01	0.998	0.998	0.985
C[C@@H]1[C@H](O)[C@@H](C)/C=C/C=C/C=C/C=C/C=C/C=C/C=C/[C@H](O[C@@H]2O[C@H](C)[C@@H](O)[C@H](N)[C@@H]2O)C[C@@H]2O[C@](O)(C[C@@H](O)C[C@@H](O)[C@H](O)CC[C@@H](O)C[C@@H](O)CC(=O)O[C@H]1C)C[C@H](O)[C@H]2C(=O)O [Amphotericin B]	1.02	1.1	1.05	1.02	1.04	1.1	1.01	0.988
Cc1cn[nH]c1 [Fomepizole]	0.996	0.992	0.977	0.996	0.978	0.985	0.993	0.997
CNCCCN1c2ccccc2CCc2ccccc21 [Desipramine hydrochloride]	0.974	0.946	0.957	0.986	0.947	0.976	0.964	0.925
COc1cccc2c1C(=O)c1c(O)c3c(c(O)c1C2=O)C[C@@](O)(C(C)=O)C[C@@H]3O[C@H]1C[C@H](N)[C@H](O)[C@H](C)O1 [Daunorubicin hydrochloride]	0.998	0.959	1.04	0.978	0.865	0.95	0.999	0.00353 (active)
CS(=O)(=O)Nc1ccc([N+](=O)[O-])cc1Oc1ccccc1 [Nimesulide]	0.985	0.953	0.907	0.984	0.983	0.979	0.988	0.984
CN(C)c1nc(N(C)C)nc(N(C)C)n1 [Altretamine]	1.01	1.06	1.05	1.02	1.01	0.998	1	0.99
NC(=O)N1c2ccccc2CC(=O)c2ccccc21 [Oxcarbazepine]	0.971	0.952	0.981	0.992	0.989	0.995	0.999	1
O=C(CCCCCCC(=O)Nc1ccccc1)NO [Vorinostat]	0.994	1.03	0.996	1.03	1.01	1.06	0.997	1
CN1CCN(CC(=O)N2c3ccccc3C(=O)Nc3cccnc32)CC1 [Pirenzepine dihydrochloride]	0.993	1	0.988	1.01	1	0.98	0.999	1
COc1cc2ncnc(Nc3ccc(F)c(Cl)c3)c2cc1OCCCN1CCOCC1 [Gefitinib]	1.01	1.02	1	0.983	1.07	1.07	1.01	0.928
O=C(c1ccc(F)cc1)C1CCN(CCn2c(=O)[nH]c3ccccc3c2=O)CC1 [Ketanserin tartrate hydrate]	1.01	1.03	0.894	1	1.03	1.05	1.02	0.997
Cc1[nH]c(=O)c(C#N)cc1-c1ccncc1 [Milrinone]	0.949	0.999	0.968	0.989	0.988	0.995	0.987	0.936

SMILES	growth AUC normalised to DMSO control [1]	growth AUC normalised to DMSO control (Shigella flexneri)	growth AUC normalised to DMSO control (Vibrio cholerae)	growth AUC normalised to DMSO control [2]	growth AUC normalised to DMSO control (P. vulgatus RND KO)	growth AUC normalised to DMSO control (P. vulgatus WT)	growth AUC normalised to DMSO control [3]	growth AUC normalised to DMSO control [4]
CN1CCC(=C2c3ccccc3CC(=O)c3sccc32)CC1 [Ketotifen fumarate]	1.01	0.999	0.985	1.01	0.979	0.997	1.01	0.999
COc1c(N2C[C@@H]3CCCN[C@@H]3C2)c(F)cc2c(=O)c(C(=O)O)cn(C3CC3)c12 [Moxifloxacin]	0.00585 (active)	0.0275 (active)	0.0211 (active)	0.0337 (active)	0.017 (active)	0.0128 (active)	0.0075 (active)	0.00519 (active)
O=C1Nc2ccc(Cl)cc2[C@@](C#CC2CC2)(C(F)(F)F)O1 [Efavirenz]	0.997	1.01	0.999	0.999	0.715	0.752	1	0.261
CC(C(=O)O)c1ccc(C(=O)c2ccccc2)s1 (stereo not drawn) [Tiaprofenic acid]	1	1.01	0.978	1.01	1.02	1.05	1	0.992
O=C(Nc1ccccc1)OCC(CN1CCCCC1)OC(=O)Nc1ccccc1 (stereo not drawn) [Diperodon hydrochloride]	1.01	1.03	0.999	1.01	0.998	1.01	0.997	0.986
NC(=O)c1ncn([C@@H]2O[C@H](CO)[C@@H](O)[C@H]2O)n1 [Ribavirin]	0.995	0.949	0.983	0.952	0.987	1	0.98	0.988
O=C1C(CC[S+]([O-])c2ccccc2)C(=O)N(c2ccccc2)N1c1ccccc1 (stereo not drawn) [Sulfinpyrazone]	0.996	1	1	0.971	1	1.01	0.998	0.985
CC(C)NCC(O)c1ccc2ccccc2c1 (stereo not drawn) [Pronethalol hydrochloride]	0.991	1	0.999	0.982	1	1.01	0.994	0.989
O=C(O)c1cc(-c2ccc(F)cc2F)ccc1O [Diflunisal]	0.983	0.997	0.899	0.984	0.999	1.07	0.973	0.943
CC(=O)SCC(Cc1ccccc1)C(=O)NCC(=O)OCc1ccccc1 (stereo not drawn) [Racecadotril]	1	1	1	1.01	1.06	1.05	1	0.963
COc1cc2nc(N3CCN(C(=O)C4CCCO4)CC3)nc(N)c2cc1OC (stereo not drawn) [Terazosin hydrochloride]	0.998	0.96	0.989	0.989	1.03	1.04	1	1.01
CN(C)CCC(c1ccc(Br)cc1)c1ccccn1 (stereo not drawn) [Brompheniramine maleate]	0.99	1	1.02	1	0.994	0.995	0.977	0.856
CN[C@@H]1[C@H](O[C@H]2[C@H](O[C@H]3[C@H](O)[C@@H](O)[C@H](N=C(N)N)[C@@H](O)[C@@H]3N=C(N)N)O[C@@H](C)[C@]2(O)C=O)O[C@@H](CO)[C@H](O)[C@H]1O [Streptomycin sulfate]	1.02	1.05	1.06	0.965	1.05	1.09	0.983	1
CCC(C)(CN(C)C)OC(=O)c1ccccc1 (stereo not drawn) [Amyleine hydrochloride]	0.992	0.989	0.989	1.01	0.995	1.01	0.983	1.01
Cc1noc(NS(=O)(=O)c2ccc(N)cc2)c1C [Sulfisoxazole]	0.995	1	1.03	0.971	1	1.05	0.997	0.98
